PGC1a acetyl inh: inhibitors of PGC1a acetylation signal, primary screen, cell-based, U2OS, AlphaScreen, inhibitor mode. AlphaScreen anti-acetyl-lysine; with virally co-expressed GCN5 acetyltransferase. inhibition, % at 15.6 µM. actives 0.17% (n = 350,000);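 active = every replicate shows inhibition of at least 40%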;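 note: 0% = neutral control wells and 100% = positive control wells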
CaV13 FRET inh: Primary screen for inhibitors of IQ motif and Ca2+-dependent inactivation inhibitor domain binding in CACNA1D, Förster resonance energy transfer in living cells, … | HEK cells, CFP/YFP FRET ICDI-IQ, plate reader, 10 min; percent FRET-ratio fall versus neutral wells | inhibition, % at 12.3 µM | actives 0.098% (n = 340,000) | AID 743397;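 active = mean replicate inhibition of at least 30% and at least 1% of replicates passing that level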;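 note: 0% = median of the neutral control wells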
PglD inh: C. jejuni PglD acetyltransferase inhibitors, primary screen, biochemical, DTNB colorimetric, single point | inhibition, % at 12.5 µM | actives 0.098% (n = 360,000) | purified PglD enzyme, DTNB colorimetric CoA detection | UDP-N-acetylbacillosamine N-acetyltransferase PglD (Campylobacter jejuni); in the data active = inhibition above about 16%, passing the limit was not always enough
ERAP1 inh: human ERAP1 aminopeptidase inhibitors, primary screen, biochemical, single point, plate reader; inhibition, % at 10.7 µM; recombinant ERAP1, Leu-AMC fluorescence, 60 min; actives 0.15% (n = 340,000);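 active = mean replicate inhibition of at least 30%, or all replicates individually reaching that 30% level; inactive = mean below 30% and not every replicate reaching it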;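 note: 0% = neutral control wells and 100% = L-leucinethiol positive control wells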
PDI turbidity: inhibitors of human PDI, primary screen, biochemical, turbidity, single point, plate reader; Protein disulfide-isomerase (Homo sapiens), P07237; PDI insulin aggregation turbidity, A650, 90 min; inhibition, % at 10 µM; actives 0.052% (n = 350,000); AID 588391, 2011;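 active = mean inhibition across replicates of 30% or more, whatever share of single replicates reach that level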
ERp5 block: inhibitors of ERp5-driven insulin aggregation, primary screen, biochemical, turbidity, absorbance 650 nm, single point; 90 min; inhibition, % at 9.99 µM; actives 0.05% (n = 350,000);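 active = mean replicate inhibition above about 25%, with every replicate also reaching it, limit read from the data, passing the limit was not always enough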
Starred values were filed as active, the others as inactive; · = no result shown. Shown are actives, neighbours in structure and some others; about 0.46% of the full set was active somewhere.

SMILES	PGC1a acetyl inh	CaV13 FRET inh	PglD inh	ERAP1 inh	PDI turbidity	ERp5 block
CN(C)c1ccc2c(c1)[C@H]1C[C@H](CC(=O)NCc3ccc(Oc4ccccc4)cc3)O[C@@H](CO)[C@H]1O2	-8	·	-2	0	·	-4
Cc1ccccc1S(=O)(=O)N[C@@H]1CC[C@@H](CCn2cc(Cc3ccccc3)nn2)O[C@H]1CO	61*	·	-2	3	·	-4
O=C(CCC1CCN(Cc2ccccc2O)CC1)NC1CC1	-15	-1	-6	0	0	0
CCOc1ccc(C2CC(c3c(O)c4ccccc4oc3=O)=NN2c2ccccc2)cc1OC (stereo not given)	19	165*	·	-2	-4	-2
CCN1[C@@H]2Cn3c(ccc(/C=C/c4ccccc4)c3=O)[C@H]1[C@@H](C(=O)NC1Cc3ccccc3C1)[C@@H]2CO	12	·	·	-5	·	5
Cc1c(CCC(=O)NCCCCCC(=O)O)c(=O)oc2cc3occ(-c4ccccc4)c3cc12	12	-20	5	35*	3	-2
C/C=C/c1ccc([C@@H]2[C@@H](CNC(=O)CC3CC3)N(C(=O)CC)[C@H]2CO)cc1	9	·	1	-3	·	1
O=C1C(=C(I)I)c2ccccc2-c2ccccc21	·	-6	·	36*	0	-2
COCCNC(=O)C[C@@H]1C[C@H]2c3cc(NC(=O)NC4CCCC4)ccc3O[C@H]2[C@@H](CO)O1	·	·	4	0	·	82*
CC=Cc1ccc2n(c1=O)C[C@H]1[C@H](CO)[C@@H](C(=O)N[C@H](C)c3ccccc3)[C@@H]2N1CC1CC1 (mixture of isomers)	·	·	2	0	·	2
COc1ccccc1CN1CCCC(C(=O)N(C)Cc2ccccc2)C1 (stereo not given)	45*	-1	·	·	-4	·
CCn1c(SC)nnc1-c1nn(-c2ccccc2)ccc1=O	·	-6	2	103*	5	2
O=C1CC(c2ccccc2)NC(=S)N1 (stereo not given)	·	-4	1	3	0	3
CCN1CCN(c2ncc(C(=O)Nc3cc(Cl)ccc3OC)c3ccccc23)CC1	93*	·	6	·	0	·
COc1ccc(/C=C(\NC(=O)c2cccs2)C(=O)NC(C)(C)C)cc1OC	·	-17	6	2	-1	3
O=C(CCl)N=c1sccn1Cc1ccccc1Cl	52*	-5	-6	0	-8	6
O=C(O)C[C@H]1C[C@H]2c3cc(NC(=O)Cc4ccncc4)ccc3O[C@H]2[C@@H](CO)O1	-7	·	·	0	·	8
O=C(NCCc1ccccc1)C1CCN(S(=O)(=O)c2cccs2)CC1	-8	·	3	·	6	·
COc1cc(/C=C2/CC/C(=C/c3ccc(O)c(OC)c3)C2=O)ccc1O	18	-14	·	3	0	2
CC(=O)Nc1ccc(NC(=O)CSc2nnc(NC(=O)C3CC3)s2)cc1	-4	-7	-8	-2	-31	-9
O=C(Cn1ncc(Cl)c(Cl)c1=O)N1CCN(S(=O)(=O)c2ccc3ccccc3c2)CC1	77*	-5	1	·	-1	·

Bioassay records as filed in PubChem.
